These results are taken from PubChem BioAssay (Tox21).

Records with an inconclusive call do not appear. Active and inactive are the calls of the source. Unless noted, calls come from the whole dose curve; as a rule, active = well fitted curve in the direction sought with a large enough effect in the repeat runs; inconclusive = weak or mixed curves; inactive = no such curve, though single readings can be large; an effect the other way counts as inactive or inconclusive.

Assay [1] is described as follows: qHTS assay to identify small molecule antagonists of the estrogen receptor alpha (ER-alpha) signaling pathway using the BG1 cell line in the presence of 0.1 nM 17-beta-estradiol - cell viability counter screen (AID 1259241). Note: nearly all actives have a fitted effect of over 40% in size. Put shortly:
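VM7Luc4E2 cells (endogenous full-length ER-alpha, 4xERE-luciferase), cultured 5 days in charcoal-stripped serum, exposed to compounds with 0.1 nM 17beta-estradiol (final) for 22 hr at 37C. Viability read in same wells as live-cell protease fluorescence after 30 min.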

Assay [2] can be described thus: qHTS assay to identify small molecule antagonists of the androgen receptor (AR) signaling pathway using the MDA cell line in the presence of 0.5 nM R1881 - cell viability counter screen (AID 1259242). Note: nearly all actives have a fitted effect of over 45% in size. Put shortly:
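Human breast carcinoma MDA-kb2 cells, cultured without CO2, receive compounds alongside 0.5 nM (final) R1881 agonist. After 16 hr at 37C, viability is taken as live-cell protease signal.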

Assay [3] deals with Estrogen receptor (Homo sapiens) (UniProt P03372). In words: qHTS assay to identify small molecule antagonists of the estrogen receptor alpha (ER-alpha) signaling pathway using the BG1 cell line in the presence of 0.1 nM 17-beta-estradiol (AID 1259244). Note: nearly all actives have a fitted effect of over 50% in size. Note: potency is the fitted concentration of half-maximal effect. Put shortly: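 Seeding of stripped-serum-adapted VM7Luc4E2 cells, 24 h attachment, compound transfer, then 0.1 nM final 17beta-estradiol; after 22 h incubation, ONE-Glo reagent and luminescence reading.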

A short description of assay [4]: qHTS assay to identify small molecule HDAC inhibitors (AID 1259364).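 Note: wild-type HCT-116 cells with endogenous class I/II HDAC activity; top concentration of the series differs between compounds; nearly all actives have a fitted effect of over 45% in size.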 Put shortly:
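After a 2 hr compound incubation (37C, 5% CO2), HCT-116 cells seeded at 1,500/well the day before received HDAC-Glo reagent; signal read as luminescence after 30 min at room temperature.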

The nature of assay [5]: qHTS assay to identify small molecule HDAC inhibitors - cell viability counter screen (AID 1259365). Note: series mostly up to about 92 µM; nearly all actives have a fitted effect of over 50% in size. Put shortly:
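Wild-type HCT-116 cells, 1,500/well, cultured overnight, then compound-treated 2 h at 37 C. Viability measured as ATP luminescence with CellTiter-Glo after 30 min at room temperature.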

The nature of assay [6]: qHTS assay to identify small molecule agonists of the sonic hedgehog signaling (Shh) pathway - cell viability counter screen (AID 1259366). Note: nearly all actives have a fitted effect of over 50% in size. The method, boiled down: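 NIH/3T3-derived Gli1-Luc reporter cells, 2,000 per well, received compound after 4 h and were treated about 23 h at 37C. Viability measured in the same wells by CellTiter-Fluor fluorescence after 1 h.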
Assay [7] can be described thus: qHTS assay to identify small molecule antagonists of the sonic hedgehog signaling (Shh) pathway - cell viability counter screen (AID 1259367). Note: nearly all actives have a fitted effect of over 55% in size. The method, boiled down:
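Tox21 library chemicals were tested on a Gli1-Luc NIH/3T3 clone (2,000 cells/well) stimulated by conditioned medium; viability was quantified as fluorescence from CellTiter-Fluor reagent added at 23 hr.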

A short description of assay [8]: qHTS assay to identify small molecule agonists of the sonic hedgehog signaling (Shh) pathway (AID 1259368; calls by dose curve;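 note: NIH/3T3-derived 3T3Gli1-Luc cells carrying a stable Gli1-driven firefly luciferase reporter; series mostly up to about 92 µM; nearly all actives have a fitted effect of over 15% in size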). The method, boiled down: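 Stable NIH/3T3 Gli1-Luc reporter clone; 24 hr cpd exposure after a 4 hr settling period; luminescence endpoint.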
In assay [9] the target is Estrogen receptor beta (Homo sapiens) (UniProt Q92731). In words: qHTS assay to identify small molecule agonists of the estrogen receptor beta (ER-beta) signaling pathway (AID 1259377; active = well fitted activation curve with a large enough effect in the signal ratio in the repeat runs, not every such curve was filed as active; the % refers to the signal ratio). The method, boiled down:
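ER-beta-UAS-bla HEK293T cells in medium with 2% charcoal-stripped FBS were exposed to compounds for 16 h at 37C. Beta-lactamase reporter activity was read as fluorescence after 2 h with LiveBLAzer B/G FRET substrate at room temperature.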

Assay [10] has the same target. Put plainly: qHTS assay to identify small molecule antagonists of the estrogen receptor beta (ER-beta) signaling pathway (AID 1259378; active = well fitted inhibition curve with a large enough effect in the signal ratio in the repeat runs, not every such curve was filed as active; the % refers to the signal ratio; note: potency is the fitted concentration of half-maximal effect). The method, boiled down:
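ER-beta-UAS-bla HEK293T cells in 2% charcoal-stripped FBS medium treated with compound plus 1nM final 17-beta-estradiol for 16 hr at 37C. Beta-lactamase reporter read by FRET substrate fluorescence after 2 hours at room temperature.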

Assay [11] can be described thus: qHTS assay to identify small molecule agonists of the androgen receptor (AR) signaling pathway in the presence of an antagonist - cell viability counter screen (AID 1259379).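 Note: MDA-kb2 human breast cancer cells carrying an MMTV luciferase reporter; series mostly up to about 92 µM; nearly all actives have a fitted effect of over 25% in size.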 Put shortly: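 Counter screen for cell viability run in parallel with the AR agonist-mode luciferase assay. MDA-kb2 cells were co-treated with nilutamide (3.0uM final) and compounds, then incubated 16 hr at 37C, and CellTiter-Fluor fluorescence was measured.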

Assay [12] in a line: qHTS assay to identify small molecule agonists of the estrogen receptor beta (ER-beta) signaling pathway - cell viability counter screen (AID 1259380). Note: nearly all actives have a fitted effect of over 30% in size. Note: potency is the fitted concentration of half-maximal effect. The method, boiled down: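 In this qHTS counter screen, HEK293T cells carrying an ER-beta/UAS beta-lactamase reporter, grown in 2% charcoal-stripped FBS, received compound for 16 hr; ATP-based CellTiter-Glo luminescence was then read after 30 min at room temperature.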

Assay [13] in a line: qHTS assay to identify small molecule antagonists of the estrogen receptor beta (ER-beta) signaling pathway - cell viability counter screen (AID 1259382). Note: series mostly up to about 92 µM; nearly all actives have a fitted effect of over 55% in size. The method, boiled down: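 HEK293T ER-beta-UAS-bla, 2% charcoal-stripped FBS; compounds + 1nM E2 16 hr 37C; CellTiter-Glo luminescence, 30 min RT.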
In assay [14] the target is Estrogen receptor (Homo sapiens) (UniProt P03372). Put plainly: qHTS assay to identify small molecule agonists of the estrogen receptor alpha (ER-alpha) signaling pathway in the presence of an antagonist (AID 1259383; calls by dose curve; note: top concentration of the series differs between compounds; nearly all actives have a fitted effect of over 15% in size). Put shortly:
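ER-alpha agonism measured under antagonist challenge: 10.0nM ICI-182,780 (final) plus compound, 15 concentrations, 22hr, VM7Luc4E2 ERE-luciferase cells. Read by luminescence.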

A short description of assay [15]: qHTS assay to identify small molecule agonists or antagonists of the thyroid stimulating hormone receptor (TSHR) signaling pathway - wild type cell line counter screen (AID 1259384; calls by dose curve). Put shortly: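 Wild-type Hek293 cells, 800/well, 18 h at 37C, then compound with Ro20-1724 for 30 min RT. cAMP by HTRF (cAMP-d2/anti-cAMP cryptate), 1 h RT, fluorescence read. 15 concentrations, triplicates.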

Assay [16] deals with Thyrotropin receptor (Homo sapiens) (UniProt P16473). Put plainly: qHTS assay to identify small molecule antagonists of the thyroid stimulating hormone receptor (TSHR) signaling pathway (AID 1259385; calls by dose curve; note: nearly all actives have a fitted effect of over 20% in size). The method, boiled down: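 TSHR-HEK293 cells (800/well) plated 18 h, then compounds with Ro20-1724 and TSH at 1.5 ng/mL final, 30 min at room temperature. cAMP quantified by HTRF (cAMP-d2/anti-cAMP-cryptate, 1 h); 15 concentrations in triplicate.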

A short description of assay [17]: qHTS assay to identify small molecule agonists of the estrogen receptor alpha (ER-alpha) signaling pathway in the presence of an antagonist - cell viability counter screen (AID 1259386). Note: series mostly up to about 92 µM; nearly all actives have a fitted effect of over 30% in size. The method, boiled down: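 Steps: 5-day stripped-FBS culture; seed and incubate 24hr; add ICI-182,780 (10.0nM final); pin 15-point compound titration; incubate 22hr at 37C; add CellTiter-Fluor at 21hr; read fluorescence.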

Assay [18] in a line: qHTS assay to identify small molecule antagonists of the sonic hedgehog signaling (Shh) pathway (AID 1259369; calls by dose curve; note: nearly all actives have a fitted effect of over 45% in size). Put shortly:
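Gli1 transcriptional reporter (firefly Luc) in NIH/3T3 background, conditioned-medium activated. 24hr exposure, luminescence endpoint.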

For assay [19], the target named is Androgen receptor (Homo sapiens) (UniProt P10275). Put plainly: qHTS assay to identify small molecule agonists of the androgen receptor (AR) signaling pathway in the presence of an antagonist (AID 1259381; calls by dose curve; note: nearly all actives have a fitted effect of over 15% in size). The method, boiled down: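 AR antagonist background: nilutamide 3.0uM final. Cell line: MDA-kb2, MMTV-driven luciferase, responsive to both AR and GR. Exposure 16hr, 37C, no CO2; ONE-Glo luminescence.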
Sequence of Androgen receptor (Homo sapiens) (P10275 whole entry, looked up): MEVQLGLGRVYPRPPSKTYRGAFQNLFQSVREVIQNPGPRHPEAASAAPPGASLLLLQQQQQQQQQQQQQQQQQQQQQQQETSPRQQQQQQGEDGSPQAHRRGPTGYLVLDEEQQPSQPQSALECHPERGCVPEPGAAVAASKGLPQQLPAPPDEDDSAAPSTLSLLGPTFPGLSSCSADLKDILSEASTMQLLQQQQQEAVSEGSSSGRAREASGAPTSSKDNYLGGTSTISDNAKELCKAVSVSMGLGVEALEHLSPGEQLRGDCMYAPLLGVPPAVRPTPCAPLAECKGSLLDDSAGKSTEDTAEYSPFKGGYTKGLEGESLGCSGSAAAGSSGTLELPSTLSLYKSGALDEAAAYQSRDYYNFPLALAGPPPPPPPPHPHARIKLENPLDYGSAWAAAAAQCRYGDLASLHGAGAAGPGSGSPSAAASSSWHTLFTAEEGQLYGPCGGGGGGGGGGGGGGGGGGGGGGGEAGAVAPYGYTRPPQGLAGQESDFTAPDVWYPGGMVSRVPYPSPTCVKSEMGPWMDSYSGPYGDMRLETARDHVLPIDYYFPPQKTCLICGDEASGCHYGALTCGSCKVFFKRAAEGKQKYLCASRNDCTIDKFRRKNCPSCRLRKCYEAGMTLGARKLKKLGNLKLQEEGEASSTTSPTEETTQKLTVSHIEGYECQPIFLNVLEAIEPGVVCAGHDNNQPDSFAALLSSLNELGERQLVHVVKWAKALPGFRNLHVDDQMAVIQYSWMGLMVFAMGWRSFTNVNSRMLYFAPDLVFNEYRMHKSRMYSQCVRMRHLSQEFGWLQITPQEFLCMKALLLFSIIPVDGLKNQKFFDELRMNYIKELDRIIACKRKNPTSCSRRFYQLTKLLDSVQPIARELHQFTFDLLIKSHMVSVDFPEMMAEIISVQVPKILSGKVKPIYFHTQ

Sequence of Estrogen receptor beta (Homo sapiens) (Q92731 whole entry, looked up): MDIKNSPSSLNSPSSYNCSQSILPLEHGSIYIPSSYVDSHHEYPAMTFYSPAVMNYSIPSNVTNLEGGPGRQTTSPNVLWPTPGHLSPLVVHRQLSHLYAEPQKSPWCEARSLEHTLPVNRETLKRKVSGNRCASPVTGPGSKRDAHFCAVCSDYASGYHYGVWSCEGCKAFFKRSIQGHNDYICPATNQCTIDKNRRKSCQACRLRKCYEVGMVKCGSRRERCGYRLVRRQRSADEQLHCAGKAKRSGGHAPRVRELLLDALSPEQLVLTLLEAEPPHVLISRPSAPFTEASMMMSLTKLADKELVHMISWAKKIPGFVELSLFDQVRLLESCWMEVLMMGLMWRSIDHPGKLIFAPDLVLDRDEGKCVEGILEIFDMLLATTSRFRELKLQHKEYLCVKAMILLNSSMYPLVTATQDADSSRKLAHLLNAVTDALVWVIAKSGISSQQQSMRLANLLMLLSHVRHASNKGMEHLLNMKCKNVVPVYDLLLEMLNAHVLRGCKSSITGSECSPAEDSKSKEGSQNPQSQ
Sequence of Estrogen receptor (Homo sapiens) (P03372 whole entry, looked up): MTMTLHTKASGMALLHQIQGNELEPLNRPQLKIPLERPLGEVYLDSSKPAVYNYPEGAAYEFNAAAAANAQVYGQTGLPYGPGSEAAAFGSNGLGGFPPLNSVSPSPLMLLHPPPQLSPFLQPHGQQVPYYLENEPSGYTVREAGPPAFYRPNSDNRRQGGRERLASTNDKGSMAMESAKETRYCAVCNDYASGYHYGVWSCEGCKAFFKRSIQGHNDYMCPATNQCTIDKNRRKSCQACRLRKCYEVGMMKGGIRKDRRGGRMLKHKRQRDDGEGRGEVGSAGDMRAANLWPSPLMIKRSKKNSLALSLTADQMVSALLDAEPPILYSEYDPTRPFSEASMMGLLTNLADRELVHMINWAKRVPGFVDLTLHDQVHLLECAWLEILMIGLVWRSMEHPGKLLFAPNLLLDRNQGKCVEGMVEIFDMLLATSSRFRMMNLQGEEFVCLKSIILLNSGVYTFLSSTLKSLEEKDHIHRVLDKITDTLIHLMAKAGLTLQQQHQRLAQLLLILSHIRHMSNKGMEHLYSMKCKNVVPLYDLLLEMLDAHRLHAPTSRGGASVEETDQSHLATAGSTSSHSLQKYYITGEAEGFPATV
Sequence of Thyrotropin receptor (Homo sapiens) (P16473 whole entry, looked up): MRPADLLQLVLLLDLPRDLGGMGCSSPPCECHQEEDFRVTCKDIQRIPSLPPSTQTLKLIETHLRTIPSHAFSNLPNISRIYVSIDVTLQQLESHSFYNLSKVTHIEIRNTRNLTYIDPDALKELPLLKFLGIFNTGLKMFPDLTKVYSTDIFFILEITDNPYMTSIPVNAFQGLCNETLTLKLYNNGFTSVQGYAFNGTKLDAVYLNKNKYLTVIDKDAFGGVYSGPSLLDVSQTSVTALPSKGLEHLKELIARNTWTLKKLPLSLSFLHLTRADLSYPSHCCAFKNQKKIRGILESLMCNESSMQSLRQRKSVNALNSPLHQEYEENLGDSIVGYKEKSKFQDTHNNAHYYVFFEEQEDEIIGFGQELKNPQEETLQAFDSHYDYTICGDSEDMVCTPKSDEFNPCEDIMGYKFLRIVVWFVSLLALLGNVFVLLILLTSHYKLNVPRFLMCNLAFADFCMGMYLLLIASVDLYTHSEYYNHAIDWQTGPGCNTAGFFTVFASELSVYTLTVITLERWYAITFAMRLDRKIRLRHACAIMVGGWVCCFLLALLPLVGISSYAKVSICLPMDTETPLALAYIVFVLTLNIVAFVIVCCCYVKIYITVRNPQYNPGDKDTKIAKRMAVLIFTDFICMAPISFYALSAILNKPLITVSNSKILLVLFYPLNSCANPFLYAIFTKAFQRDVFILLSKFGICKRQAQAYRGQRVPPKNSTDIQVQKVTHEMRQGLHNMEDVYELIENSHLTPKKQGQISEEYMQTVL

For `Cc1cc2c3c(c1)C(c1ccccc1)=N[C@@H](NC(=O)c1ccncc1)C(=O)N3CC2`, the Potency result in [1], in assay [2], in assay [3], in assay [4], in assay [5] and in [6] was “inactive” each time. In addition, the Potency entry in assay [7], in assay [8], in assay [9], in [10], in [11] and in [12] was “inactive” each time. The Potency entry in assay [13], in [14], in assay [15], in [16] and in assay [17] was “inactive” each time.

In the case of `CCN(CC)C(=O)N[C@@H]1C=C2c3cccc4[nH]cc(c34)C[C@@H]2N(C)C1`, the Potency entry in assay [1], in assay [2], in assay [3], in assay [4], in assay [5] and in assay [6] was “inactive” each time. Further, the Potency entry in assay [8], in assay [18], in [12], in assay [13], in assay [14] and in [15] was “inactive” each time. Also, the Potency entry in assay [16] and in assay [17] was “inactive” each time.

For the compound `O=P(Cl)(Cl)Cl`, the Potency result in assay [1], in assay [2], in assay [3], in assay [4], in assay [5] and in assay [6] was “inactive” in each case. The Potency result in [7], in [8], in assay [18], in [11], in [12] and in [13] was “inactive” each time. Further, the Potency result in assay [14], in assay [15], in assay [16] and in assay [17] was “inactive” in each case.

`CC(Cc1ccc2c(c1)OCO2)NO` (configuration not stated): the Potency entry in assay [1], in assay [2], in assay [3], in [4], in [5] and in [6] was “inactive” each time. The Potency entry in [7], in [8], in assay [18], in assay [11], in assay [12] and in assay [13] was “inactive” each time. In addition, the Potency result in assay [14], in assay [15], in assay [16] and in assay [17] was “inactive” each time.

Regarding `CN1C2CCC(C)(C)C1CC(OC(=O)C(O)(c1cccs1)c1cccs1)C2` (configuration not stated), the Potency result in assay [1], in assay [2], in assay [3], in assay [4], in assay [5] and in [7] was “inactive” throughout. Moreover, the Potency result in assay [8], in [12], in [13], in [14], in assay [15] and in [16] was “inactive” each time. In addition, in assay [17], the Potency entry is “inactive”.

For the compound `CC[N+]1(CC)CCC(OC(=O)C(O)(c2ccccc2)c2ccccc2)C1` (configuration not stated), the Potency entry in assay [1], in [2], in [3], in assay [4], in [5] and in [6] was “inactive” throughout. In addition, the Potency entry in assay [7], in [8], in assay [18], in [11], in assay [12] and in [13] was “inactive” each time. The Potency entry in [14], in [15], in assay [16] and in [17] was “inactive” throughout.

Turning to `COP(=S)(NC(C)C)Oc1ccc(C)cc1[N+](=O)[O-]` (configuration not stated), the Potency entry in assay [1], in assay [2], in assay [4], in [5], in [6] and in assay [7] was “inactive” throughout. Also, the Potency entry in assay [8], in [18], in assay [9], in assay [12], in assay [13] and in [14] was “inactive” in each case. For the same compound, the Potency entry in assay [15], in assay [16] and in assay [17] was “inactive” throughout. Also, the Potency in assay [3] is 17.2 µM (active); in assay [10], 30.6 µM (active).

Consider `C=CCOC(=O)c1ccccc1N`, for which the Potency result in assay [1], in [2], in [3], in [4], in assay [5] and in assay [6] was “inactive” in each case. Further, the Potency result in assay [7], in [8], in assay [18], in [9], in assay [11] and in assay [19] was “inactive” in each case. For the same compound, the Potency result in [13], in assay [14], in [15], in [16] and in [17] was “inactive” throughout. For the same compound, the Potency in assay [12] was 30.8 µM (active).
